Laboratory results from PubChem BioAssay.
Activity calls are given as the source filed them.

Key:
[1] = target: Albumin (Bos taurus) (UniProt P02769); experiment: bovine serum albumin binders on microarray, profiling panel, artefact control for SMM control protein annotation, biochemical, small-molecule microarray, Alexa647 label, 635/667 nm fluorescence (AID 1118); settings: BSA-A647 binding, fluorescence 635 nm, higher = more signal;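 note: score merges 667 nm emission intensity and signal-to-noise per printed compound spot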
Albumin (Bos taurus), sequence (P02769 whole entry, looked up): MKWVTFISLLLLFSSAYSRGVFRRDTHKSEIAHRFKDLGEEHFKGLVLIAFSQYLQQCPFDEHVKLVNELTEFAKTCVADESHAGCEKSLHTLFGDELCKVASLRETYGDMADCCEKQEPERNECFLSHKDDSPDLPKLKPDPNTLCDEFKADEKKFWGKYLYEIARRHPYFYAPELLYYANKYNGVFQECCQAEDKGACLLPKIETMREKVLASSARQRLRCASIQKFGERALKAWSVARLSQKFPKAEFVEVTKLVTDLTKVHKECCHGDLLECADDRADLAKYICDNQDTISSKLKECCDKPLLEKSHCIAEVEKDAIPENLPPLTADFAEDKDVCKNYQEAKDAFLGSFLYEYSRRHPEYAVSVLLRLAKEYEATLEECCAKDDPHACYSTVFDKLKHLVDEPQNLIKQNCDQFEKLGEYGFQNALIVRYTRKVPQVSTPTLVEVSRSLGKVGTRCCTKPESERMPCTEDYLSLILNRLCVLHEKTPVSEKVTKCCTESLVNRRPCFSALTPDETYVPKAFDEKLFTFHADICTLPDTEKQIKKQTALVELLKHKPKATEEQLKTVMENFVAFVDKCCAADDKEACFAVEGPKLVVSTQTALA

[2] = small-molecule microarray binders of probe aXIP, primary screen, biochemical, NeuroSMM set, 635/667 nm fluorescence (AID 1119); settings: higher = more signal, called active from +8 up or from −8 down;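 note: probe is the protein aXip251-270 applied at 1 µg/mL to compound-printed slides; binding of probe to printed compounds measured as 667 nm fluorescence plus signal to noise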
[3] = small-molecule binders of probe aNOTCH3, primary screen, biochemical, small-molecule microarray, 635/667 nm fluorescence (AID 1120); settings: higher = more signal;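 note: probe is a biotin-tagged antibody raised against NOTCH3 rather than NOTCH3 protein; score merges spot fluorescence near 667 nm with spot signal to noise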
[4] = small-molecule binders of probe aNOTCH2, primary screen, biochemical, small-molecule microarray, 635/667 nm fluorescence (AID 1121); settings: higher = more signal;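 note: score merges feature fluorescence read at 667 nm with its signal to noise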
[5] = target: Carbonic anhydrase 2 (Homo sapiens) (UniProt P00918); experiment: CAII small-molecule binders, profiling panel, biochemical, small-molecule microarray, Alexa647-labelled CAII (AID 1122); settings: CAII-A647 binding fluorescence, higher = more signal
[6] = COS7 lysate on small-molecule microarray, probe aHis, 635 nm (AID 1123); settings: COS7 cell lysate, fluorescence, higher = more signal;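 note: z-score combines 667nm fluorescence intensity with signal-to-noise per printed compound spot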
[7] = compound binding in COS7 lysate, probe aLAP1, primary screen, cell lysate, small-molecule microarray (AID 1124); settings: probe aLAP1, fluorescence, higher = more signal;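 note: lysate comes from COS7 cells expressing LAP1 and is applied at 0.3 µg/mL; score merges spot fluorescence near 667 nm with signal-to-noise over triplicate slides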
[8] = test system: Sam68 (KHDRBS1); experiment: Sam68 small-molecule binders, primary screen, biochemical, small-molecule microarray, 635 nm fluorescence (AID 1125); settings: small-molecule microarray binding, higher = more signal;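 note: score merges 667 nm channel intensity with signal to noise over triplicate slides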
[9] = test system: Chordin-like protein 2 (CHRDL2); experiment: CHRDL2 small-molecule binders, primary screen, biochemical, small-molecule microarray, 635 nm fluorescence (AID 1126); settings: small-molecule microarray binding, fluorescence 635 nm; higher = more signal;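 note: printed compound slides probed with Chrdl2 protein at 4 µg/mL for 1 h at 4 C; score merges 667 nm emission intensity with signal to noise over three replicate slides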
[10] = target: Concanavalin-A (Canavalia ensiformis) (UniProt P02866); experiment: ConA small-molecule binders, primary screen, artefact control for SMM control protein annotation, biochemical, small-molecule microarray, Alexa647 label, 635 nm (AID 1127); settings: ConA-A647 binding fluorescence, higher = more signal;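 note: z combines 667 nm emission intensity with signal-to-noise across three replicate slides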
Concanavalin-A (Canavalia ensiformis), sequence (P02866 whole entry, looked up): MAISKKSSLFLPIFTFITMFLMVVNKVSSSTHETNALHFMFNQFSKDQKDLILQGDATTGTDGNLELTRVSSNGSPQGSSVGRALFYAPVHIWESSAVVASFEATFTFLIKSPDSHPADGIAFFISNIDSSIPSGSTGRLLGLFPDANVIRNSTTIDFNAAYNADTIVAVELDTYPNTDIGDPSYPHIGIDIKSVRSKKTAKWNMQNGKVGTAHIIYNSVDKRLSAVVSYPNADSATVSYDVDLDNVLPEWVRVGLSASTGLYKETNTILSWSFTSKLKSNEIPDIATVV

[11] = anti-His antibody binders, primary screen, artefact control for SMM control protein annotation, biochemical, small-molecule microarray, 635 nm fluorescence (AID 1128); settings: anti-His Alexa647 antibody binding, higher = more signal;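 note: score merges feature fluorescence with signal-to-noise for each printed compound spot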
[12] = test system: Human papillomavirus type 1a E7 protein (residues 1-88); experiment: HPV1a E7 small-molecule binders, primary screen, biochemical, small-molecule microarray, residues 1-88, 635 nm (AID 1129); settings: small-molecule microarray binding, fluorescence 635 nm; higher = more signal
[13] = target: Focal adhesion kinase 1 (Homo sapiens) (UniProt Q05397); experiment: small-molecule microarray binders of FAK, primary screen, biochemical, 635/667 nm fluorescence, BSA, DTT (AID 1130); settings: PTK2 binding, 635 nm fluorescence, higher = more signal;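 note: composite of spot emission at 667 nm and signal to noise over triplicate slides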
Focal adhesion kinase 1 (Homo sapiens), sequence (Q05397 whole entry, looked up): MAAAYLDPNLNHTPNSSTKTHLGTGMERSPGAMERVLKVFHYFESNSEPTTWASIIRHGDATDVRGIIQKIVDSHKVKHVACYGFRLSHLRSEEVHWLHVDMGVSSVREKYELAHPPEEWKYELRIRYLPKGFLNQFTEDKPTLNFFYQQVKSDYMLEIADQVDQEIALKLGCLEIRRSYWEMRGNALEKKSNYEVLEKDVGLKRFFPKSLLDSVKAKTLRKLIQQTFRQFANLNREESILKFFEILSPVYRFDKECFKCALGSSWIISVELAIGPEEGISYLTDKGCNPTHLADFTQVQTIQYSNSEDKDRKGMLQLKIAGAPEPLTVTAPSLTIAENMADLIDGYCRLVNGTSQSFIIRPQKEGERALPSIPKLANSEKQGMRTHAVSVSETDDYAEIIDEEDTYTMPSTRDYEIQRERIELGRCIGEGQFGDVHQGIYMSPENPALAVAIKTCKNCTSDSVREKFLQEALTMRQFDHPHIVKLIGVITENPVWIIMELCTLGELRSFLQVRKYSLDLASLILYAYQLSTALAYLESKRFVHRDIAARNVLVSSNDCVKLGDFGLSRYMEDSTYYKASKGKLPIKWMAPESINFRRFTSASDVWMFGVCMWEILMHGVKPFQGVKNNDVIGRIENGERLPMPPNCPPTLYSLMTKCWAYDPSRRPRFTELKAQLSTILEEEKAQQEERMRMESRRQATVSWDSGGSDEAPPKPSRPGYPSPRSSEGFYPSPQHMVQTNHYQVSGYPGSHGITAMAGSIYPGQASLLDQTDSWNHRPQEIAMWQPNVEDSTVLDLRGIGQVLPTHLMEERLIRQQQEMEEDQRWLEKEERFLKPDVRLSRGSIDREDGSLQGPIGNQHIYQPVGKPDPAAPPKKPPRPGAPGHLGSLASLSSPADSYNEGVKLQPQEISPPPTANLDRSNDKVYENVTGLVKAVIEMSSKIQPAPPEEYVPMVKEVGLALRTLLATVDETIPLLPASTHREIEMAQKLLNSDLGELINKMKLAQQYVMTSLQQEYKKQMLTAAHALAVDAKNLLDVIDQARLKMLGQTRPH

[14] = test system: Fibrinogen (Alexa647-labelled); experiment: fibrinogen binders on compound microarrays, profiling panel, artefact control for SMM control-protein annotation, biochemical, small-molecule microarray, 635/667 nm fluorescence (AID 1131); settings: fibrinogen-A647 binding fluorescence, higher = more signal;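 note: z-score merges 667 nm fluorescence with per-spot signal-to-noise over triplicate slides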
[15] = target: Follistatin (Homo sapiens) (UniProt P19883); experiment: follistatin binders on small-molecule microarrays, primary screen, biochemical, small-molecule microarray, 635/667 nm fluorescence (AID 1132); settings: FST binding, 635 nm fluorescence, higher = more signal
Follistatin (Homo sapiens), sequence (P19883 whole entry, looked up): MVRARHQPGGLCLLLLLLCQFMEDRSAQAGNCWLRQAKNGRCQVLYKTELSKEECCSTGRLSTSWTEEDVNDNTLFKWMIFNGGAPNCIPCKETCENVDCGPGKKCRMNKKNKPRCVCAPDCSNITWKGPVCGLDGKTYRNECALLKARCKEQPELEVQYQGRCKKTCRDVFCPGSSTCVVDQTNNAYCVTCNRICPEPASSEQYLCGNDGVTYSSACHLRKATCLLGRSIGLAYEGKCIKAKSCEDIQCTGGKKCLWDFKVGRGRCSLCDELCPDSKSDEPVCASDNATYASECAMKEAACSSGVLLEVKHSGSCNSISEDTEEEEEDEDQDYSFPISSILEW

[16] = target: Fibroblast growth factor 2 (Homo sapiens) (UniProt P09038); experiment: FGF2 binders on small-molecule microarrays, primary screen, biochemical, small-molecule microarray, 635/667 nm fluorescence (AID 1133); settings: small-molecule microarray binding, FGF2, fluorescence 635/667; higher = more signal
Fibroblast growth factor 2 (Homo sapiens), sequence (P09038 whole entry, looked up): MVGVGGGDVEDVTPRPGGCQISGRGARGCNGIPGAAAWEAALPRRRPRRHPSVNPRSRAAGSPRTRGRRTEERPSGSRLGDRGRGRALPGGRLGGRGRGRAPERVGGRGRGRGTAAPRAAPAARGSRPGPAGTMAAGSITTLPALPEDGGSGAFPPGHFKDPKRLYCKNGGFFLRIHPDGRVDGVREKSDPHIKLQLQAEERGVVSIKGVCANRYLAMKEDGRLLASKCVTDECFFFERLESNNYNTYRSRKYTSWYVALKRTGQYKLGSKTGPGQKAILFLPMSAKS

[17] = mitochondrial membrane potential change in A549 cells, profiling panel, cell-based, JC-1 fluorescence, basal, 24 h, 100 nL (AID 1138); settings: higher = more signal;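 note: A549 lung adenocarcinoma cells under basal conditions with no added stimulus; test concentration not given here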
[18] = test system: Lefty1; experiment: Lefty1 binders on small-molecule microarrays, primary screen, biochemical, small-molecule microarray, 635/667 nm fluorescence (AID 1139); settings: small-molecule microarray binding, fluorescence 635/667; higher = more signal
[19] = test system: wheat germ agglutinin (Triticum aestivum), Alexa647-labelled; experiment: wheat germ agglutinin binders on compound microarrays, profiling panel, artefact control for SMM control-protein annotation, biochemical, small-molecule microarray, 635/667 nm fluorescence (AID 1140); settings: WGA-A647 binding, 635 nm fluorescence, higher = more signal;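 note: score merges 667 nm feature emission with signal to noise over triplicate slides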
[20] = target: Luciferin 4-monooxygenase (Photinus pyralis) (UniProt P08659); experiment: firefly luciferase enzyme inhibitors, primary screen, biochemical, luminescence, purified enzyme, 2006 set (AID 1141); settings: SteadyGlo luminescence, 30 min, higher = more signal, called active from +8 up or from −8 down;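 note: cell-free assay with purified firefly luciferase at 100 ng per well in PBS; test concentration not given here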
Luciferin 4-monooxygenase (Photinus pyralis), sequence (P08659 whole entry, looked up): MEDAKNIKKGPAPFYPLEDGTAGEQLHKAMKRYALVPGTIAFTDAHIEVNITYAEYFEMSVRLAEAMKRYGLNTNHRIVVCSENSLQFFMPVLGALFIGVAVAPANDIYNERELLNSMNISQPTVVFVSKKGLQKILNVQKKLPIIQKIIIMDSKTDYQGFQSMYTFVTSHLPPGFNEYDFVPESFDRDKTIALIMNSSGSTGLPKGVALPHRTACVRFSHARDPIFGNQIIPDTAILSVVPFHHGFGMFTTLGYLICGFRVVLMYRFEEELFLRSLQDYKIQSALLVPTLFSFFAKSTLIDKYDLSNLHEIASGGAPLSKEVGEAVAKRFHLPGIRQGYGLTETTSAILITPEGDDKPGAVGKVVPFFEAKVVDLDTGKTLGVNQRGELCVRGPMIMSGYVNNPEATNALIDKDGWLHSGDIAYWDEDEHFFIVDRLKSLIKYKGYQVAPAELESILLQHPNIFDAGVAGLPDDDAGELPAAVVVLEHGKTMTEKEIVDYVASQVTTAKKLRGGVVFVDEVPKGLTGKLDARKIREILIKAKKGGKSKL

Row | SMILES | composite z-score [1] | composite Z-score [2] | composite z-score [3] | composite z-score [4] | composite z-score [5] | composite z-score [6] | composite z-score [7] | composite z-score [8] | composite z-score [9] | composite z-score [10] | composite z-score [11] | composite z-score [12] | composite z-score [13] | composite z-score [14] | composite z-score [15] | composite z-score [16] | z-score [17] | composite z-score [18] | composite z-score [19] | z-score [20]
1 | COCCOC(=O)N1C(=O)[C@@]2(c3cc(C#CC4(O)CCCCCC4)ccc31)[C@H](c1ccc(OCCO)cc1)N1[C@H](c3ccccc3)[C@H](c3ccccc3)OC(=O)[C@H]1[C@@H]2C(=O)NC[C@H](O)c1ccccc1 | 0.203 | -0.317 (inactive) | 0.0039 | -0.115 | 0.367 | 1.71 | 0.288 | 1.29 | -0.0516 | 1.12 | 1.67 | 1.21 | 0.184 | 0.946 | 1.15 | 0.909 | -1.52 | 0.907 | 0.784 | -1.05 (inactive)
2 | COC(=O)[C@H](C)NC(=O)CCC1CC(OC(=O)NCc2cccc3ccccc23)CC2(CCCC(COC(=O)NCC3CCCCC3)O2)O1 (stereo not given in full) | -0.409 | -0.551 (inactive) | 0.175 | -0.0984 | 0.612 | 1.61 | 0.486 | 1.29 | 0.62 | 1.12 | 0.876 | 1.22 | 0.234 | 0.986 | 0.591 | 1.4 | -0.25 | 1.09 | 0.487 | 0.925 (inactive)
3 | CCCNC(=O)OC[C@H]1O[C@H](CCON=C2[C@H]3CCn4c(=O)n(-c5ccccc5)c(=O)n4[C@H]3[C@H](O)[C@@H]3O[C@H]23)C=C[C@@H]1Oc1ccc(OC)cc1 | 0.704 | 2.63 (inactive) | -0.0377 | -0.0444 | 0.167 | 0.73 | 0.587 | 0.522 | 0.318 | 0.216 | -0.429 | 0.281 | 0.172 | 0.297 | 0.146 | 0.409 | -0.0269 | 0.502 | 0.201 | 0.0766 (inactive)
4 | CC1CC/C=C\[C@H]2OC34C=CCN(C(C)C)C(=O)[C@H]3N(CCCO)C(=O)[C@@H]4C2C(=O)O1 (stereo not given in full) | 0.468 | -1.03 (inactive) | -0.0018 | -0.0621 | 0.9 | 0.702 | 0.962 | -0.499 | -0.951 | -1.74 | 1.41 | -0.883 | -0.716 | -1.5 | -1.07 | -1.24 | 0.439 | -0.837 | -1.09 | -0.623 (inactive)
5 | COC(=O)[C@@]1(Cc2ccccc2)[C@H]2c3cc(C(=O)N4CCCC4)n(Cc4ccccn4)c3C[C@H]2CN1C(=O)c1ccccc1 | 0.939 | 0.193 (inactive) | 0.697 | 0.284 | 0.834 | 3.44 | 0.596 | 1.29 | 0.331 | 1.04 | 1.81 | 1.26 | 0.846 | 0.412 | 1.24 | 0.354 | 0.449 | 0.19 | 0.236 | 1.93 (inactive)
6 | C#CCCCON=C1C[C@@H](O)[C@@H](O)[C@@H]2[C@@H]3C(=O)N(CCC(=O)OCC)C(=O)[C@@H]3CC[C@@H]12 | 0.674 | -0.521 (inactive) | 0.0836 | -0.0404 | -0.0544 | 0.166 | 1.05 | -0.349 | 0.715 | -0.962 | -0.264 | -0.0592 | 0.934 | 0.211 | -1.11 | -0.823 | -0.139 | -0.655 | 0.662 | 0.224 (inactive)
7 | CN1C(=O)C2C(C1=O)C1C=C(CCCO)C2C(c2ccc(CN3CCCC3)cc2)N1C (stereo not given) | -0.356 | -0.816 (inactive) | -0.068 | -0.0907 | -0.221 | -0.377 | 0.0357 | 0.239 | 0.0976 | -0.56 | -0.0122 | -0.329 | 0.0551 | -1.58 | -0.227 | -0.052 | -1.01 | -0.0306 | -0.236 | 0.53 (inactive)
8 | COC(=O)[C@@H]1CCCN1C(=O)[C@@H](C)CO | 0.448 | -0.505 (inactive) | 0.0042 | -0.16 | 0.192 | 0.84 | -0.436 | 0.95 | 0.584 | 0.873 | 0.933 | 1.16 | 0.21 | 0.868 | 0.473 | 0.723 | -1.29 | 0.29 | 1.15 | 0.09 (inactive)
9 | C#C[C@@H]1Oc2ccccc2S(=O)(=O)N2CCC[C@H]12 | -0.13 | 0.235 (inactive) | -0.063 | -0.185 | 0.256 | -1.2 | -0.34 | -1.29 | 0.424 | -0.512 | 0.104 | -0.283 | 0.193 | -0.635 | 0.562 | 0.155 | -0.273 | 0.0495 | -0.249 | -0.0351 (inactive)
10 | CO[C@@H]1COC(=O)CCC[C@@H](C)[C@H](OC)COC(=O)[C@H](Cc2ccccc2)NC(=O)CC=C[C@H]1C | -0.603 | 0.274 (inactive) | -0.16 | -0.175 | -0.571 | -1.42 | -0.34 | -1.56 | 1.39 | -1.21 | 0.393 | -2.53 | -0.268 | -0.876 | 1.29 | 0.273 | -0.972 | 0.978 | -0.271 | -0.418 (inactive)
11 | O=C1C[C@@H](O)[C@@H](O)[C@@H]2[C@@H]3C(=O)N(C4CCCCC4)C(=O)[C@@H]3CC[C@H]12 | 0.258 | -0.236 (inactive) | 0.0208 | -0.0761 | 0.168 | 0.323 | -0.505 | 0.742 | 0.325 | 0.564 | 0.335 | 0.949 | 0.329 | 0.583 | 0.525 | 0.521 | -0.338 | 0.422 | 0.103 | -0.163 (inactive)
